# Assay results as given in publication PMC11062922 (Nature Chemical Biology, 2023).
# Like-named read-outs stand apart in the source and are kept apart here.
# Legend:
# Parameters in all cases: species or system human, MV4-11 + K-562 + COLO205 + SK-N-BE2 + OVCAR-8
# ADCK1 = details: read-out: apparent Kd; compound concentrations: 100 nM and 1000 nM (sheet 'Samples'), CATDS: 4.4524563972159897E-2; n = 1
# ADK = details: read-out: apparent Kd; compound concentrations: 100 nM and 1000 nM (sheet 'Samples'), CATDS: 4.5787667935106503E-2; n = 1
# CDK4 = details: read-out: apparent Kd; compound concentrations: 100 nM and 1000 nM (sheet 'Samples'), CATDS: 4.6312693671670499E-2; n = 1
# CSNK1D = details: read-out: apparent Kd; compound concentrations: 100 nM and 1000 nM (sheet 'Samples'), CATDS: 7.6669822847603902E-2; n = 1
# CSNK1E = details: read-out: apparent Kd; compound concentrations: 100 nM and 1000 nM (sheet 'Samples'), CATDS: 6.5483605156218705E-2; n = 1
# MAP4K5 = details: read-out: apparent Kd; compound concentrations: 100 nM and 1000 nM (sheet 'Samples'), CATDS: 6.0957264613737197E-2; n = 1
# PRKACA = details: read-out: apparent Kd; compound concentrations: 100 nM and 1000 nM (sheet 'Samples'), CATDS: 6.9210809350161107E-2; n = 1
# PRKACB = details: read-out: apparent Kd; compound concentrations: 100 nM and 1000 nM (sheet 'Samples'), CATDS: 6.0886440238293899E-2; n = 1
# PRKCD = details: read-out: apparent Kd; compound concentrations: 100 nM and 1000 nM (sheet 'Samples'), CATDS: 6.5587395591723996E-2; n = 1
# PRKCQ = details: read-out: apparent Kd; compound concentrations: 100 nM and 1000 nM (sheet 'Samples'), CATDS: 0.20872331441348899; n = 1
# PRKD2 = details: read-out: apparent Kd; compound concentrations: 100 nM and 1000 nM (sheet 'Samples'), CATDS: 0.17196563894613301; n = 1
# PRKD3 = details: read-out: apparent Kd; compound concentrations: 100 nM and 1000 nM (sheet 'Samples'), CATDS: 0.24703755989756301; n = 1
# RPS6KB1 = details: read-out: apparent Kd; compound concentrations: 100 nM and 1000 nM (sheet 'Samples'), CATDS: 6.31408503509263E-2; n = 1
# TNIK = details: read-out: apparent Kd; compound concentrations: 100 nM and 1000 nM (sheet 'Samples'), CATDS: 0.113919393065207; n = 1
# ACVR1 = details: read-out: apparent Kd; compound concentrations: 100 nM and 1000 nM (sheet 'Samples'), CATDS: 7.6276409382360397E-2; n = 1
# ACVR2B = details: read-out: apparent Kd, compound concentrations: 100 nM and 1000 nM (sheet 'Samples'), n = 1
# BCR = details: read-out: apparent Kd; compound concentrations: 100 nM and 1000 nM (sheet 'Samples'), CATDS: 7.0620023573944493E-2; n = 1
# FLT3 = details: read-out: apparent Kd, compound concentrations: 100 nM and 1000 nM (sheet 'Samples'), n = 1
# FLT4 = details: read-out: apparent Kd, compound concentrations: 100 nM and 1000 nM (sheet 'Samples'), n = 1
# FRK = details: read-out: apparent Kd; compound concentrations: 100 nM and 1000 nM (sheet 'Samples'), CATDS: 7.6735011828902105E-2; n = 1
# FYN = details: read-out: apparent Kd; compound concentrations: 100 nM and 1000 nM (sheet 'Samples'), CATDS: 5.82468241174715E-2; n = 1
# GAK = details: read-out: apparent Kd; compound concentrations: 100 nM and 1000 nM (sheet 'Samples'), CATDS: 5.5943535710341101E-2; n = 1
# IRAK3 = details: read-out: apparent Kd; compound concentrations: 100 nM and 1000 nM (sheet 'Samples'), CATDS: 6.2537206863604394E-2; n = 1
# PIP4K2C = details: read-out: apparent Kd; compound concentrations: 100 nM and 1000 nM (sheet 'Samples'), CATDS: 5.2092814624207201E-2; n = 1
# RET = details: read-out: apparent Kd, compound concentrations: 100 nM and 1000 nM (sheet 'Samples'), n = 1
# RIPK2 = details: read-out: apparent Kd; compound concentrations: 100 nM and 1000 nM (sheet 'Samples'), CATDS: 0.18233295125810001; n = 1
# STK11 = details: read-out: apparent Kd; compound concentrations: 100 nM and 1000 nM (sheet 'Samples'), CATDS: 4.7078768974871503E-2; n = 1
# TGFBR2 = details: read-out: apparent Kd; compound concentrations: 100 nM and 1000 nM (sheet 'Samples'), CATDS: 0.25024360667503898; n = 1
# PI4KB = details: read-out: apparent Kd; compound concentrations: 100 nM and 1000 nM (sheet 'Samples'), CATDS: 0.57979233132980301; n = 1
# AURKA = details: read-out: apparent Kd; compound concentrations: 100 nM and 1000 nM (sheet 'Samples'), CATDS: 0.17816442953383199; n = 1
# AURKB = details: read-out: apparent Kd; compound concentrations: 100 nM and 1000 nM (sheet 'Samples'), CATDS: 0.16275021162643; n = 1
# CDKL5 = details: read-out: apparent Kd; compound concentrations: 100 nM and 1000 nM (sheet 'Samples'), CATDS: 3.9289785265400001E-2; n = 1
# FGFR1 = details: read-out: apparent Kd; compound concentrations: 100 nM and 1000 nM (sheet 'Samples'), CATDS: 3.3147223570266997E-2; n = 1
# GSK3A = details: read-out: apparent Kd; compound concentrations: 100 nM and 1000 nM (sheet 'Samples'), CATDS: 0.17602991696345399; n = 1
# GSK3B = details: read-out: apparent Kd; compound concentrations: 100 nM and 1000 nM (sheet 'Samples'), CATDS: 0.14122707507865501; n = 1
# MAP3K1 = details: read-out: apparent Kd; compound concentrations: 100 nM and 1000 nM (sheet 'Samples'), CATDS: 3.7364470577418298E-2; n = 1
# MAP3K5 = details: read-out: apparent Kd; compound concentrations: 100 nM and 1000 nM (sheet 'Samples'), CATDS: 2.9017198987143701E-2; n = 1
# MAPK10 = details: read-out: apparent Kd; compound concentrations: 100 nM and 1000 nM (sheet 'Samples'), CATDS: 3.1635267678624499E-2; n = 1
# MAPK9 = details: read-out: apparent Kd; compound concentrations: 100 nM and 1000 nM (sheet 'Samples'), CATDS: 4.3387929743655899E-2; n = 1
# NQO2 = details: read-out: apparent Kd; compound concentrations: 100 nM and 1000 nM (sheet 'Samples'), CATDS: 5.8964681911963503E-2; n = 1
# NUAK1 = details: read-out: apparent Kd; compound concentrations: 100 nM and 1000 nM (sheet 'Samples'), CATDS: 3.13847647871121E-2; n = 1
# PLK4 = details: read-out: apparent Kd; compound concentrations: 100 nM and 1000 nM (sheet 'Samples'), CATDS: 5.2678675037883101E-2; n = 1
# PRKAA2 = details: read-out: apparent Kd; compound concentrations: 100 nM and 1000 nM (sheet 'Samples'), CATDS: 3.01302788001056E-2; n = 1
# SLK = details: read-out: apparent Kd; compound concentrations: 100 nM and 1000 nM (sheet 'Samples'), CATDS: 2.96585498316322E-2; n = 1
# STK10 = details: read-out: apparent Kd; compound concentrations: 100 nM and 1000 nM (sheet 'Samples'), CATDS: 4.4384834768784902E-2; n = 1
# STK16 = details: read-out: apparent Kd; compound concentrations: 100 nM and 1000 nM (sheet 'Samples'), CATDS: 3.04344636095151E-2; n = 1
# TEC = details: read-out: apparent Kd; compound concentrations: 100 nM and 1000 nM (sheet 'Samples'), CATDS: 3.6245892865131898E-2; n = 1
# TTN = details: read-out: apparent Kd; compound concentrations: 100 nM and 1000 nM (sheet 'Samples'), CATDS: 3.6738161320686101E-2; n = 1
smiles,measurement,setting,value
Cc1n[nH]c2ccc(-c3cc(OC[C@@H](N)Cc4c[nH]c5ccccc45)cnc3-c3ccoc3)cc12.Cc1n[nH]c2ccc(-c3cc(OC[C@@H](N)Cc4c[nH]c5ccccc45)cnc3-c3ccoc3)cc12.O=C(O)C(F)(F)F.O=C(O)C(F)(F)F.O=C(O)C(F)(F)F [GSK562689A],potency estimated from few doses,ADCK1,2.15 µM
same,potency estimated from few doses,ADK,1.83 µM
same,potency estimated from few doses,CDK4,1.72 µM
same,potency estimated from few doses,CSNK1D,0.302 µM
same,potency estimated from few doses,CSNK1E,0.464 µM
same,potency estimated from few doses,MAP4K5,0.577 µM
same,potency estimated from few doses,PRKACA,0.396 µM
same,potency estimated from few doses,PRKACB,0.579 µM
same,potency estimated from few doses,PRKCD,0.462 µM
same,potency estimated from few doses,PRKCQ,0.0417 µM
same,potency estimated from few doses,PRKD2,0.0572 µM
same,potency estimated from few doses,PRKD3,0.0323 µM
same,potency estimated from few doses,RPS6KB1,0.518 µM
same,potency estimated from few doses,TNIK,0.123 µM
Cc1ccc(Nc2ccnc(Nc3cccc(C(N)=O)c3)n2)cc1O.Cl [GW575808A],potency estimated from few doses,ACVR1,0.534 µM
same,potency estimated from few doses,ACVR2B; CATDS: 0.210677427457096,0.077 µM
same,potency estimated from few doses,BCR,0.645 µM
same,potency estimated from few doses,FLT3; CATDS: 5.3612696826146597E-2,1.45 µM
same,potency estimated from few doses,FLT4; CATDS: 5.6175855360763499E-2,1.24 µM
same,potency estimated from few doses,FRK,0.526 µM
same,potency estimated from few doses,FYN,1.1 µM
same,potency estimated from few doses,GAK,1.25 µM
same,potency estimated from few doses,IRAK3,0.894 µM
same,potency estimated from few doses,PIP4K2C,1.61 µM
same,potency estimated from few doses,RET; CATDS: 7.3825490143618097E-2,0.578 µM
same,potency estimated from few doses,RIPK2,0.0969 µM
same,potency estimated from few doses,STK11,2.43 µM
same,potency estimated from few doses,TGFBR2,0.0594 µM
CNc1ncnc2[nH]ncc12 [SKF-18355],potency estimated from few doses,ACVR2B; CATDS: 0.43951319986121201,1.91 µM
same,potency estimated from few doses,PI4KB,1.08 µM
Cc1[nH]nc2c1N=C(c1ccccc1F)c1cc(C(N)=O)ccc1N2 [RO0282586-000],potency estimated from few doses,ACVR2B; CATDS: 3.5760557024692601E-2,1 µM
same,potency estimated from few doses,AURKA,0.03 µM
same,potency estimated from few doses,AURKB,0.0345 µM
same,potency estimated from few doses,CDKL5,0.749 µM
same,potency estimated from few doses,FGFR1,1.3 µM
same,potency estimated from few doses,FLT3; CATDS: 3.2008123306219403E-2,1.48 µM
same,potency estimated from few doses,FLT4; CATDS: 9.9526112559891702E-2,0.0828 µM
same,potency estimated from few doses,GSK3A,0.0305 µM
same,potency estimated from few doses,GSK3B,0.0436 µM
same,potency estimated from few doses,MAP3K1,0.873 µM
same,potency estimated from few doses,MAP3K5,2.23 µM
same,potency estimated from few doses,MAPK10,1.55 µM
same,potency estimated from few doses,MAPK9,0.564 µM
same,potency estimated from few doses,NQO2,0.259 µM
same,potency estimated from few doses,NUAK1,1.6 µM
same,potency estimated from few doses,PLK4,0.34 µM
same,potency estimated from few doses,PRKAA2,1.89 µM
same,potency estimated from few doses,RET; CATDS: 5.3147422630729399E-2,0.333 µM
same,potency estimated from few doses,SLK,2.02 µM
same,potency estimated from few doses,STK10,0.53 µM
same,potency estimated from few doses,STK16,1.81 µM
same,potency estimated from few doses,TEC,0.96 µM
same,potency estimated from few doses,TTN,0.92 µM
